“And” between values parts separate entries of the source, which are not always exact repeats. Identical values can stand only once. Values without a mark were called inactive. Results filed as inconclusive are left out. The source made the active and inactive calls. Unless noted, the call rests on the fitted dose curve; in most records, active means well fitted curve in either direction with a large enough effect (not every such curve was filed as active); inconclusive means small, poorly fitted or top-dose-only effect, or another doubt; inactive means flat fitted curve, though single readings scatter.
Tests used:
[1] = Stat Signaling Pathway (AID 446); conditions: ME-180 (cervical carcinoma) SIE beta-lactamase reporter, IL-6 stimulated, 5 h; at 38 µM (top of the series) unless noted;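 further: ME-180 cervical cancer cells given 40 pM IL-6 alongside compound; SIE-controlled beta-lactamase reporter measured as 460/530 nm FRET emission ratio; on the % scale 0 is the no-effect control and ±100 the full control effect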
Summary of the method: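 Normalization used AC90 stimulation (300 pM IL-6) and AC90 inhibition (125 nM pan-JAK inhibitor at 40 pM IL-6). The underlying signal is SIE-driven beta-lactamase in ME-180 cells after 5 h IL-6 exposure with compound.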

[2] = target: Glucocorticoid receptor (Homo sapiens) (UniProt P04150); assay: GR-GFP Redistribution (AID 450;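 active means compounds whose dose series gives a full or clear partial fitted curve of increased nuclear translocation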; further: potency means the concentration at half of the fitted maximal effect); conditions: U2OS GR-GFP nuclear translocation, laser cytometry, 2 h
Sequence of Glucocorticoid receptor (Homo sapiens) (P04150 whole entry, looked up, the tested form may be a part): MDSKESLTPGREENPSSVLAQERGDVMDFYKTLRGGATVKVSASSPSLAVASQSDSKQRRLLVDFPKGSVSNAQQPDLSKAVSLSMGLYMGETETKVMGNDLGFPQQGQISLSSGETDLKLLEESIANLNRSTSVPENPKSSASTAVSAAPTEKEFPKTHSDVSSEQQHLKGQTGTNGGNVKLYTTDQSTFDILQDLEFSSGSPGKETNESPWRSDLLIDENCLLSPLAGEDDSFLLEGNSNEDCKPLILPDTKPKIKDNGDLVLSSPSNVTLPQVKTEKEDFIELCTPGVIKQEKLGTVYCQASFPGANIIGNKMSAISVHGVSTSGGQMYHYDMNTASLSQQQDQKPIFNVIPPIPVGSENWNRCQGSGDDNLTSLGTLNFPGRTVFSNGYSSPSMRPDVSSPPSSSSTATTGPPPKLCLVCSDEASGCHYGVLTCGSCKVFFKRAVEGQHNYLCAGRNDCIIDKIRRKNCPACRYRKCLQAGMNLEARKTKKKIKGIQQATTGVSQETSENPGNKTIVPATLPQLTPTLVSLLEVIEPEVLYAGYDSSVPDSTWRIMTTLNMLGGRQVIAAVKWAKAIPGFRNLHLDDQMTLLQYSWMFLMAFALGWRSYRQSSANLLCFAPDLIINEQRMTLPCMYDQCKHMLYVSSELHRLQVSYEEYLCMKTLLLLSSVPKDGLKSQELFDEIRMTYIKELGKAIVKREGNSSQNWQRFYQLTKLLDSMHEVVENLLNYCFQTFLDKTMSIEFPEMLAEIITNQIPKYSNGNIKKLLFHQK

[3] = target: Glucocorticoid receptor (Homo sapiens) (UniProt P04150); assay: GR-EFC Redistribution (AID 451; calls by dose curve; further: potency means the concentration at half of the fitted maximal effect); conditions: CHO-K1 GR-EFC translocation, beta-gal luminescence, 2 h
Summary of the method: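 CHO-K1 cells stably expressing nuclear-localized β-gal enzyme acceptor and GR fused C-terminally to the enzyme donor fragment; ligand-driven nuclear translocation restores β-gal by complementation. Compounds titrated up to 46 uM final, 2 h at 37 °C; luminescence read.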

[4] = target: 3',5'-cyclic-AMP phosphodiesterase 4B (Homo sapiens) (UniProt Q07343); assay: qHTS Assay for Inhibitors of PDE-IV (AID 607; active means well fitted activation curve with a large enough effect in the main read-out, with a control signal flat, not every such curve was filed as active; further: % of control where 0% means no effect)
Sequence of 3',5'-cyclic-AMP phosphodiesterase 4B (Homo sapiens) (Q07343 whole entry, looked up): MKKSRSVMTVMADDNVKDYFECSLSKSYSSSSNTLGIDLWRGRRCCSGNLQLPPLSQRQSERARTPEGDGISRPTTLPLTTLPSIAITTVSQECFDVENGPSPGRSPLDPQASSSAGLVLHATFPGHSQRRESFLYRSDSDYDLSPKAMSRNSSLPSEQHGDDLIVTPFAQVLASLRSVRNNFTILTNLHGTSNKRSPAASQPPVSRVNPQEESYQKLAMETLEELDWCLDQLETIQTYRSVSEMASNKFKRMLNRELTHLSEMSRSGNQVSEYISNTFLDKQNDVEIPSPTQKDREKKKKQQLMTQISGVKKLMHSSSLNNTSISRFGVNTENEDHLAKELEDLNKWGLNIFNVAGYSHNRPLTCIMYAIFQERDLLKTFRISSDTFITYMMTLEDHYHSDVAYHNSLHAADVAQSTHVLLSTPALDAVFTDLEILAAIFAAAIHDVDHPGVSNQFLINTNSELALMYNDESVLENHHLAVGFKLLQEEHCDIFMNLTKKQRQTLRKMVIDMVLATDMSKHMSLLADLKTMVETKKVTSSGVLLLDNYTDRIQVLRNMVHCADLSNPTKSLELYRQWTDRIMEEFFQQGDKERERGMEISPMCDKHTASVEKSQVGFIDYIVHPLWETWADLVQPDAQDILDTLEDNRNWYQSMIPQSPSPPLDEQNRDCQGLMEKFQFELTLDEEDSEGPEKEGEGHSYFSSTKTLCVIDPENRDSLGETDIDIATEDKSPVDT
Summary of the method: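 HEK293 ACTOne cells with CNG channel (1000/well), endogenous PDE4; membrane potential dye, compounds up to 22.9 uM final. Fluorescence Ex 535/Em 590; RO 20-1724 (100 uM final) as reference.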

[5] = target: Mitogen-activated protein kinase 10 (Mus musculus) (UniProt Q61831); assay: JNK3 AlphaScreen Assay (AID 530);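 further: kinase came from lysate of stimulated human HepG2 cells; signal reports phosphorylation of biotinylated GST-cJun 1-79 at Ser73 with 10 µM ATP; on the % scale 0 is the no-effect control and ±100 the full control effect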
Summary of the method: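 Phosphorylation of biotinylated GST-cJun(1-79) at Ser73 is measured by AlphaScreen proximity luminescence. Enzyme is JNK3 in HepG2 lysates activated with interleukin-1beta and tumor necrosis factor alpha; ATP is 10 uM final.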

| SMILES | activity, negative = inhibition [1] | Potency [2] | Potency [3] | Potency [4] | outcome [5] |
| --- | --- | --- | --- | --- | --- |
| NCCS(=O)O | -6.03% | > 46 µM | > 46 µM | inactive | – |
| Cn1ccnc1 | 8.3% | > 46 µM | – | inactive | inactive |
| CCCCCCCCCCCCCCSCC(=O)O | -3.53% | > 46 µM | > 46 µM | inactive | – |
| Nc1ncnc2c1c(-c1ccc(Oc3ccccc3)cc1)cn2C1CCCC1 | -13.6% | > 46 µM | – | inactive | inactive |
| Nc1nc2[nH]c(=O)cnc2c(=O)[nH]1 | 29.5% | > 46 µM | > 46 µM | inactive | – |
| COc1ccc2c(c1)c(CC(=O)O)c(C)n2C(=O)c1ccccc1 | -19% | > 46 µM | > 46 µM | inactive | – |
| CCn1c(=O)[nH]c2cc(Cl)c(Cl)cc21 | -18.6% | > 46 µM | > 46 µM | inactive | – |
| Cc1cccc(C(=O)NCN2CCN(c3ccccc3C#N)CC2)c1 | -3.73% | > 46 µM | – | inactive | inactive |
| COc1ccc(-c2ccc(N)[n+](CCCC(=O)O)n2)cc1 | 5.04% [at 17.2 µM] | > 46 µM and > 20.6 µM | > 46 µM and > 20.6 µM | inactive | – |
| CCN1C(=O)C=CC1=O | -6.29% | > 46 µM | > 46 µM | inactive | – |
| Nc1ccc2c3c(cccc13)C(=O)NC2=O | -25.5% | > 46 µM | – | inactive | inactive |
| O=C(O)C1=CCNCC1 | 16.7% | > 46 µM | – | inactive | inactive |
| CCSC(=N)N | 9.06% | > 46 µM | – | inactive | inactive |
| N#C/C(=C\c1ccc(O)c(O)c1)C(=O)NCCCNC(=O)/C(C#N)=C/c1ccc(O)c(O)c1 | -7.91% | > 46 µM | > 46 µM | inactive | – |
| CCC(=O)N1CCN(C(=O)c2ccccc2)CC1 | 2.58% | > 46 µM | – | inactive | inactive |
| c1ccc(CN2CCC3(CCCc4ccccc43)CC2)cc1 | -10.2% | > 46 µM | – | inactive | inactive |
| N[C@H](C(=O)O)c1cc(O)cc(O)c1 | 9.71% | > 46 µM | > 46 µM | inactive | – |
| C=CC[C@H](N)C(=O)O | 7.83% | > 46 µM | – | inactive | inactive |
| CCN(CC)CCOC(=O)c1cc(Cl)c(N)cc1OC | -0.802% | > 46 µM | – | inactive | inactive |
| CCCCCCCCCCCCCCC[C@H](O)[C@H](N)CO | – | > 46 µM | > 46 µM | inactive | inactive |

| SMILES | activity, negative = inhibition [1] | Potency [2] | Potency [3] | Potency [4] | outcome [5] |
| --- | --- | --- | --- | --- | --- |
| NCCCCN | -10.8% | > 46 µM | – | inactive | – |
| CN1CCN(c2nc3cc(C(F)(F)F)ccc3n3cccc23)CC1 | – | > 46 µM | > 46 µM | – | – |
| CC1CCN(CC[C@H]2CCCN2S(=O)(=O)c2cccc(O)c2)CC1 | – | > 46 µM | > 46 µM | inactive | inactive |
| Cn1c(=O)c2[nH]c(C3CCCC3)nc2n(C)c1=O | – | > 46 µM | – | – | – |
| C#CCn1c(=O)c2c(ncn2C)n(C)c1=O | 16.8% | > 46 µM | – | inactive | – |
| O=c1[nH]c(=S)[nH]c(-c2ccccc2)c1Cc1c(O)ccc2ccccc12 | -12.5% [at 7.69 µM] | > 46 µM | – | inactive | – |
| CCCc1c(-c2ccc(O)cc2)nn(-c2ccc(O)cc2)c1-c1ccc(O)cc1 | – | > 46 µM | > 46 µM | inactive | inactive |
| CN(C)CCCc1cc(C(=O)Nc2ccc(-c3ccncc3)cc2)ccc1O | – | > 46 µM | – | – | – |
| CN(C)S(=O)(=O)c1ccc2c(c1)/C(=C/c1cc3c([nH]1)CCCC3)C(=O)N2 | -60.7% (active) | – | > 46 µM | inactive | inactive |
| CCCC(=O)NCCc1c2n(c3ccc(OC)cc13)CCCc1ccccc1-2 | – | > 46 µM | > 46 µM | – | inactive |
| N[C@@H](CS(=O)O)C(=O)O | – | > 46 µM | > 46 µM | – | – |
| CC[C@H](NC(=O)c1c(C)c(-c2ccccc2)nc2ccccc12)c1ccccc1 | – | > 46 µM | > 46 µM | – | inactive |
| CSC(=N)N | -2.27% | – | – | inactive | – |
| C[C@](Cc1ccc(O)c(O)c1)(NN)C(=O)O | – | > 46 µM | > 46 µM | inactive | inactive |
| N=C(N)c1ccccc1 | 8.11% | – | – | inactive | inactive |
| OC1(c2ccc(Cl)cc2)CCN(Cc2c[nH]c3ccccc23)CC1 | – | > 46 µM | > 46 µM | inactive | inactive |
| Nc1ccc(N2C(=O)c3ccccc3C2=O)c(Cl)c1 | – | > 46 µM | > 46 µM | inactive | inactive |
| Cc1cc2c(cc1Cl)N(C(=O)Nc1ccnc3ccccc13)CC2 | – | > 46 µM | > 46 µM | inactive | inactive |
| Oc1ccc(Cn2cc[nH]c2=S)cc1 | 25% | > 46 µM | – | inactive | – |
| Oc1cc(O)c2c(c1)O[C@H](c1ccc(O)c(O)c1)[C@@H](O)C2 | – | > 46 µM | > 46 µM | inactive | inactive |
